As a reminder, the AC50 is the concentration at which the activity in the assay is half-maximal.

Test [1] in a line: ATG_PBREM_CIS: Attagene CIS-FACTORIAL HepG2 Assay for human Phenobarbital-responsive Enhancer Module (PBREM) (AID 2282955). As to conditions: HepG2 PBREM cis-reporter, Attagene multiplexed transcription; actives raise or lower the signal. In short, it runs like this: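 HepG2 cells transiently transfected with multiple cis-regulated reporter units measure endogenous transcription factor activity; 24 h compound exposure. Reporter mRNA quantified by RT-PCR, fluorescent labelling, HpaI digestion and capillary electrophoresis; bidirectional fit versus DMSO.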

The target of test [2] is Paired box protein Pax-6 (Homo sapiens) (UniProt P26367). The test can be described thus: ATG_Pax6_CIS: Attagene CIS-FACTORIAL HepG2 Assay for human Paired Box 6 (PAX6) (AID 2282956). Conditions: HepG2 CIS-FACTORIAL PAX6 reporter transcription, RNA readout; actives raise or lower the signal. In short, it runs like this: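 Read-out is reporter transcript level, measured by RT-PCR with fluorescent primer extension and capillary electrophoresis after 24 h dosing of transfected HepG2 cells. Activity in either direction fitted relative to DMSO control.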

Test [3] can be described thus: ATG_RORE_CIS: Attagene CIS-FACTORIAL HepG2 Assay for human RAR-related Orphan Receptor Element (RORE) (AID 2282959). Conditions: HepG2 Attagene cis-factorial RORE reporter, mRNA; actives raise or lower the signal. In short, it runs like this: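 HepG2 cells carrying transiently transfected cis-regulated reporter units; RORE-driven reporter mRNA quantified 24 h post-dosing by RT-PCR, 6-FAM primer extension, HpaI digestion and capillary electrophoresis. Bidirectional fit versus DMSO.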

Test [4] in a line: ATG_Sox_CIS: Attagene CIS-FACTORIAL HepG2 Assay for human SRY-box transcription factor (SOX) (AID 2282960). Conditions: HepG2 Attagene cis-factorial SOX reporter, mRNA; actives raise or lower the signal. In short, it runs like this:
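HepG2 cells transiently transfected with multiple cis-regulated reporter units, then dosed for 24 h. Reporter mRNA quantified by RT-PCR, fluorescent labelling, HpaI digestion and capillary electrophoresis; bidirectional fit versus DMSO.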

Test [5] deals with Transcription factor Sp1 (Homo sapiens) (UniProt P08047). Put plainly: ATG_Sp1_CIS: Attagene CIS-FACTORIAL HepG2 Assay for human Specificity Protein 1 (Sp1) (AID 2282961). Conditions: HepG2 Sp1 cis-reporter transcription, actives raise or lower the signal. In short, it runs like this: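 HepG2 cells transiently transfected with multiplexed cis-regulated reporter constructs, chemical exposure 24 h. Reporter mRNA quantified by RT-PCR with capillary electrophoresis; bidirectional fit relative to DMSO.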

A short description of test [6]: ATG_SREBP_CIS: Attagene CIS-FACTORIAL HepG2 Assay for human Sterol Regulatory Element Binding (SREBP) (AID 2282962). Conditions: HepG2 Attagene cis-factorial SREBP reporter, mRNA; actives raise or lower the signal. In short, it runs like this:
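Endogenous SREBP activity read as cis-element-driven reporter transcript in transiently transfected HepG2, 24 h post-dosing; quantified via RT-PCR plus capillary electrophoresis of fluorescent fragments. Gain or loss of signal fitted relative to DMSO baseline.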

In test [7] the target is Signal transducer and activator of transcription 3 (Homo sapiens) (UniProt P40763). Put plainly: ATG_STAT3_CIS: Attagene CIS-FACTORIAL HepG2 Assay for human Signal Transducer and Activator of Transcription 3 (STAT3) (AID 2282963). Conditions: HepG2, Attagene cis-factorial STAT3 reporter transcription; actives raise or lower the signal. In short, it runs like this:
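Cis-factorial format: endogenous transcription factors in HepG2 drive transfected reporter units. After 24 h treatment, reporter RNA was reverse-transcribed, amplified, FAM-labelled and HpaI-digested before CE analysis; activity scored in both directions against DMSO.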

A short description of test [8]: ATG_TCF_b_cat_CIS: Attagene CIS-FACTORIAL HepG2 Assay for human T-Cell-Factor with beta-catenin (TCF/b-cat) (AID 2282965). As to conditions: HepG2 TCF/beta-catenin cis-reporter transcription, actives raise or lower the signal. In short, it runs like this:
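Endogenous TCF/LEF activity read as reporter transcript level via RT-PCR and capillary electrophoresis fluorescence in transfected HepG2, 24 h exposure; gain or loss of signal fitted against DMSO controls.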

Test [9] can be described thus: ATG_TAL_CIS: Attagene CIS-FACTORIAL HepG2 Assay for human TAL Basal Promoter (AID 2282966).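 Further: background control endpoint measuring basal TAL promoter reporter mRNA not a specific factor.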 Conditions: HepG2 Attagene cis-factorial TAL promoter reporter; actives raise or lower the signal. In short, it runs like this:
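Human hepatoma HepG2 cells, transfected with promoter-regulated reporter units, were treated 24 h. Reporter transcript levels, measured through RT-PCR and capillary electrophoresis, were fitted for gain or loss relative to DMSO.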

A short description of test [10]: ATG_TGFb_CIS: Attagene CIS-FACTORIAL HepG2 Assay for human Transforming Growth Factor (TGF) (AID 2282967). Conditions: HepG2 Attagene CIS TGFb reporter, mRNA transcription; actives raise or lower the signal. In short, it runs like this: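 HepG2 cells transiently transfected with cis-promoter-driven multiple reporter units measure endogenous TF activity; reporter mRNA quantified at 24 h by RT-PCR, FAM labeling, HpaI digestion and capillary electrophoresis. Bidirectional fit vs DMSO.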

Test [11] can be described thus: ATG_VDRE_CIS: Attagene CIS-FACTORIAL HepG2 Assay for human Vitamin D Receptor Element (VDRE) (AID 2282968). Conditions: HepG2 VDRE cis-reporter transcription, actives raise or lower the signal. In short, it runs like this:
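Measures endogenous factor activity through cis-element-driven reporter transcripts in transiently transfected HepG2. Cells are treated 24 h; reporter mRNA is quantified by RT-PCR and capillary electrophoresis; fitting is bidirectional.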

Test [12] concerns the target Nuclear receptor subfamily 1 group I member 3 (Homo sapiens) (UniProt Q14994). The test can be described thus: ATG_CAR_TRANS: Attagene TRANS-FACTORIAL HepG2 Assay for human Constitutive Androstane Receptor (CAR) (AID 2282969; active means hit-call score of the fitted dose curve at least 0.9, where 1 is the maximum;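 further: activators raise reporter mRNA above DMSO so AC50 marks induction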). As to conditions: HepG2 Attagene TRANS-FACTORIAL CAR reporter. In short, it runs like this:
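Signal is reporter mRNA induction relative to DMSO, measured 24 h after dosing by RT-PCR with fluorescent primer extension and capillary electrophoresis. Human HepG2 liver cells carried transiently transfected chimeric NR-Gal4/GAL4-UAS reporter constructs.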

In test [13] the target is Estrogen receptor (Homo sapiens) (UniProt P03372). Put plainly: ATG_ERa_TRANS: Attagene TRANS-FACTORIAL HepG2 Assay for human Estrogen Receptor alpha (ERa) (AID 2282970; active means hit-call score of the fitted dose curve at least 0.9, where 1 is the maximum). Conditions: HepG2 Attagene TRANS ERa GAL4 reporter, mRNA. In short, it runs like this:
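Signal derives from fluorescence of labelled reporter PCR fragments separated by capillary electrophoresis. HepG2 cells transiently carrying multiple GAL4-UAS reporter units were treated 24 hours, and induction above DMSO baseline was fitted as activity.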

Test [14] addresses Steroid hormone receptor ERR1 (Homo sapiens) (UniProt P11474). The test can be described thus: ATG_ERRa_TRANS: Attagene TRANS-FACTORIAL HepG2 Assay for human Estrogen-Related Receptor alpha (ERRa) (AID 2282971; active means hit-call score of the fitted dose curve at least 0.9, where 1 is the maximum). As to conditions: HepG2 Attagene TRANS reporter, ERRa transactivation. In short, it runs like this: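 Signal gain relative to DMSO for an ERRa-Gal4 chimeric receptor, read as reporter mRNA by RT-PCR/capillary electrophoresis. Human HepG2 liver cells, transient multiplex reporter transfection, 24 h chemical exposure.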

In test [15] the target is X-box-binding protein 1 (Homo sapiens) (UniProt P17861). Put plainly: ATG_Xbp1_CIS: Attagene CIS-FACTORIAL HepG2 Assay for human X-box Binding Protein 1 (XBP1) (AID 2282972). Conditions: HepG2 XBP1 cis-element reporter, Attagene multiplex; actives raise or lower the signal. In short, it runs like this: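 Reporter transcripts were quantified by RT-PCR with fluorescent primer extension and capillary electrophoresis after 24 h chemical exposure. Cells: transiently transfected HepG2 carrying cis-regulated reporter constructs; data fitted bidirectionally relative to DMSO.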

A short description of test [16]: ATG_PPRE_CIS: Attagene CIS-FACTORIAL HepG2 Assay for human Peroxisome Proliferator-activated Response Element (PPRE) (AID 2282958). As to conditions: HepG2 PPRE cis-element reporter, Attagene transcription factor profiling; actives raise or lower the signal. In short, it runs like this: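 HepG2 cells are transiently transfected with multiplexed cis-promoter reporter units to report endogenous PPAR activity. After 24 h dosing, reporter mRNA is read by RT-PCR and capillary electrophoresis. Fitting is bidirectional against DMSO.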

The nature of test [17]: ATG_TA_CIS: Attagene CIS-FACTORIAL HepG2 Assay for human TA Basal Promoter (AID 2282964). Conditions: HepG2 Attagene CIS-factorial TA basal promoter reporter; actives raise or lower the signal. In short, it runs like this: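 HepG2 cells transiently transfected with multiple reporter units under cis promoter elements, reporting endogenous transcription factor activity; this endpoint tracks the TA basal promoter as background control. Reporter mRNA after 24 h dosing measured by RT-PCR/capillary electrophoresis; bidirectional fits versus DMSO.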

The nature of test [18]: ATG_M_19_TRANS: Attagene TRANS-FACTORIAL HepG2 Assay for M19 Transcription Factor (Internal Marker) (AID 2282974; active means hit-call score of the fitted dose curve at least 0.9, where 1 is the maximum). As to conditions: HepG2 Attagene TRANS-FACTORIAL M19 internal marker reporter. In short, it runs like this: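 HepG2 transiently transfected with GAL4-UAS multiplex reporter constructs, exposed 24 h; reporter RNA quantified by RT-PCR, 6-FAM labeling, HpaI digestion and capillary electrophoresis; internal background marker fitted upward versus DMSO.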

The nature of test [19]: ATG_PXRE_CIS: Attagene CIS-FACTORIAL HepG2 Assay for human Pregnane X Receptor Element (PXRE) (AID 2282957). Conditions: HepG2 Attagene CIS-FACTORIAL PXRE reporter, mRNA; actives raise or lower the signal. In short, it runs like this: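 Bidirectional activity, baselined to DMSO, derived from reporter mRNA fluorescence (RT-PCR plus capillary electrophoresis) in HepG2 cells bearing cis-promoter reporter units, 24 h exposure.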

Test [20] is described as follows: ATG_GAL4_TRANS: Attagene TRANS-FACTORIAL HepG2 Assay for GAL4 (Internal Marker) (AID 2282976; active means hit-call score of the fitted dose curve at least 0.9, where 1 is the maximum). Conditions: HepG2 Attagene TRANS GAL4 internal marker reporter. In short, it runs like this: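 Liver HepG2 line bearing multiplexed GAL4-UAS reporter constructs; 24 h chemical treatment. Transcripts were quantified as fluorescent fragments on capillary electrophoresis after RT-PCR and HpaI cut, with activity fitted upward from DMSO.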

Inconclusive results are not listed. Calls of active or inactive are those of the source. How the source made its calls, unless noted: active means hit-call score of the fitted dose curve at least 0.9, where 1 is the maximum; inactive means score below 0.9.

Sequence of X-box-binding protein 1 (Homo sapiens) (P17861 whole entry, looked up): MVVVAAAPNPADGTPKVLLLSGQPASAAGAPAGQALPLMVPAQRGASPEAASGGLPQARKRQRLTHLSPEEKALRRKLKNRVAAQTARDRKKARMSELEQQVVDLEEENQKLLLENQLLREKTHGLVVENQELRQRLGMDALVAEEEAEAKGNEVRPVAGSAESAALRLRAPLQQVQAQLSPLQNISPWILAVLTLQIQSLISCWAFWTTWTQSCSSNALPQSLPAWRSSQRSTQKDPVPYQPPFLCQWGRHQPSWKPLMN
Sequence of Estrogen receptor (Homo sapiens) (P03372 whole entry, looked up, the tested form may be a part): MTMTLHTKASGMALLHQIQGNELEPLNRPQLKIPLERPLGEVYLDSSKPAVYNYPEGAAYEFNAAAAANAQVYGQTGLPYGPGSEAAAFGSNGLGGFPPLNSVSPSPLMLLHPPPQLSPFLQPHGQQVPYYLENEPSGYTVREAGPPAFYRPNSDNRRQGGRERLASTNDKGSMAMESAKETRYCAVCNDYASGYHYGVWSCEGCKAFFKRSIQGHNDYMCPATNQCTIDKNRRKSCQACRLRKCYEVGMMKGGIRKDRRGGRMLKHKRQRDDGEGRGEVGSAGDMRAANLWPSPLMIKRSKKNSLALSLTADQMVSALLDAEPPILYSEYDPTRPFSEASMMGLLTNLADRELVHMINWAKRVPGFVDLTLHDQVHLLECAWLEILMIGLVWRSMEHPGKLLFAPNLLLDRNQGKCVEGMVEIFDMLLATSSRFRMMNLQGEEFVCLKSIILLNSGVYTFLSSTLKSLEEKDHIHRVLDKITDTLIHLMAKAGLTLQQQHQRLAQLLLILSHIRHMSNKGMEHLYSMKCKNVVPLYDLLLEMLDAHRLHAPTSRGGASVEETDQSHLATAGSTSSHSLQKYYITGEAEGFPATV
Sequence of Signal transducer and activator of transcription 3 (Homo sapiens) (P40763 whole entry, looked up): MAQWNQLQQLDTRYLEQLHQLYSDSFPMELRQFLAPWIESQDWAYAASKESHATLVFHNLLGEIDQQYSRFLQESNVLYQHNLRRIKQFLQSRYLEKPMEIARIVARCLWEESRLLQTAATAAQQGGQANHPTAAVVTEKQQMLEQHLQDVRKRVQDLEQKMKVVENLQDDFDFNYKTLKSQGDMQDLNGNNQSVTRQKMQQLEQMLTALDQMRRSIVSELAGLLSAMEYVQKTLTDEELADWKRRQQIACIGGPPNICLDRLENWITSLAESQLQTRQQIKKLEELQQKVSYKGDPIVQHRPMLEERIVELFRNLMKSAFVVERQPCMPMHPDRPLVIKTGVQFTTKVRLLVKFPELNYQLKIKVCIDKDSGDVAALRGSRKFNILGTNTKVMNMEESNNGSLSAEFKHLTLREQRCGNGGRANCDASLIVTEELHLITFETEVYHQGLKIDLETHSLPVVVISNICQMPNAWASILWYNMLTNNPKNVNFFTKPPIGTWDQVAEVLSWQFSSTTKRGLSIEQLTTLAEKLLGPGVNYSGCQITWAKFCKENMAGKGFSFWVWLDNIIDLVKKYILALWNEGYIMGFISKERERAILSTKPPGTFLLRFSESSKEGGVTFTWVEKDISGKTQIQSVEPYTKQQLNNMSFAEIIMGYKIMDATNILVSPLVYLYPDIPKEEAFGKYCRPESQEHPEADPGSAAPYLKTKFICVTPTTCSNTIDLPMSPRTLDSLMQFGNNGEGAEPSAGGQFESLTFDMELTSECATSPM
Sequence of Paired box protein Pax-6 (Homo sapiens) (P26367 whole entry, looked up): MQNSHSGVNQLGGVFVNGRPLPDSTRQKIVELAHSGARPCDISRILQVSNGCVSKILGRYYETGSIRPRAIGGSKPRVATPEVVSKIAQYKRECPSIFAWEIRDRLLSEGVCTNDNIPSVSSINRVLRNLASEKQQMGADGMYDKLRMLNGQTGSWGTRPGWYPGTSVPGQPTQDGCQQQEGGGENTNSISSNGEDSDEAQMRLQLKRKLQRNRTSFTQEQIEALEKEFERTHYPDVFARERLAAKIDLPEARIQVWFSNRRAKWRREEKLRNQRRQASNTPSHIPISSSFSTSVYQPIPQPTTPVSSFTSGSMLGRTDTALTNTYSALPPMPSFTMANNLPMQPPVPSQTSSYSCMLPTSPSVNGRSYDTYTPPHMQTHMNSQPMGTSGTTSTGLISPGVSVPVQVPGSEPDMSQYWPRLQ
Sequence of Transcription factor Sp1 (Homo sapiens) (P08047 whole entry, looked up): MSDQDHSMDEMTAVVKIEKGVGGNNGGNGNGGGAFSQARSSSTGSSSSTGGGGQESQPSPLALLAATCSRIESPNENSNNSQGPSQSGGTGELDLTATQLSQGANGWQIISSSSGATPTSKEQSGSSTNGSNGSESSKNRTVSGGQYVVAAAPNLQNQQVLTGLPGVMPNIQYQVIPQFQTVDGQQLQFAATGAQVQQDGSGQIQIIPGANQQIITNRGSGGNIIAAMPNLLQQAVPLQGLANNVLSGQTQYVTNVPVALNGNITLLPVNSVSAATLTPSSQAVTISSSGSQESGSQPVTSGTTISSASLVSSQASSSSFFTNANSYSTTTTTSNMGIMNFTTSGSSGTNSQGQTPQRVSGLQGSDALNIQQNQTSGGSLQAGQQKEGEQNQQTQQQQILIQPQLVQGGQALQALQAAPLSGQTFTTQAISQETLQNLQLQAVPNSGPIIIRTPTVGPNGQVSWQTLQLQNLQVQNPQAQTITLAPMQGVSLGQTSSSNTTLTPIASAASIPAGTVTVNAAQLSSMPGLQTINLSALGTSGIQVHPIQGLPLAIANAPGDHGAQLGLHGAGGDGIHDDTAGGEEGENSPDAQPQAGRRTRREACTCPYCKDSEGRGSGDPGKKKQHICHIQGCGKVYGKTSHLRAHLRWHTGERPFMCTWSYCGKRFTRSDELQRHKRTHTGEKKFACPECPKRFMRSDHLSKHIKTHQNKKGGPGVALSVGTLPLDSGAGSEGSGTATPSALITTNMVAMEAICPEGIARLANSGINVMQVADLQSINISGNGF
Sequence of Steroid hormone receptor ERR1 (Homo sapiens) (P11474 whole entry, looked up, the tested form may be a part): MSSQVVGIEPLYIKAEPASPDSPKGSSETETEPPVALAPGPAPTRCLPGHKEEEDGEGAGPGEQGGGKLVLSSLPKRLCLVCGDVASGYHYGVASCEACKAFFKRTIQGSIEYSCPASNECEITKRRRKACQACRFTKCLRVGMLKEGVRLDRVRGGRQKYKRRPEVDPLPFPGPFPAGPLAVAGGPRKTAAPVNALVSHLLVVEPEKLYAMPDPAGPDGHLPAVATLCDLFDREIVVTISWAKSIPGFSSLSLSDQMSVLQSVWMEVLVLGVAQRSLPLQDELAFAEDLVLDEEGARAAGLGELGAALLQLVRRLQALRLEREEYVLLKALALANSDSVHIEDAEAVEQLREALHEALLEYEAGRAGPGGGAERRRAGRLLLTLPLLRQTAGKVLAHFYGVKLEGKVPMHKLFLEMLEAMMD
Sequence of Nuclear receptor subfamily 1 group I member 3 (Homo sapiens) (Q14994 whole entry, looked up, the tested form may be a part): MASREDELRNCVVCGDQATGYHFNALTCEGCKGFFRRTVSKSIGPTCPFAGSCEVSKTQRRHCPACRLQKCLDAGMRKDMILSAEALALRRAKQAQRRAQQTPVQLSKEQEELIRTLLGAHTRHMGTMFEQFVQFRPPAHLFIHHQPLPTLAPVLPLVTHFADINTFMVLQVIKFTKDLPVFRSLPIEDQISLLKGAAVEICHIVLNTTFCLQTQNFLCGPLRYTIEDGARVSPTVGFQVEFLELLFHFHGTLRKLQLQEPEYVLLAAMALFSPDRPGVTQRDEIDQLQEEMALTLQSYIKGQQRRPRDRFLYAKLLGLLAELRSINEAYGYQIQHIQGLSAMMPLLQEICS

In the case of `CC1(C)[C@@H]2CC[C@@]1(C)C(=O)C2`, the outcome in test [1], in [2], in test [3], in [4], in test [5] and in test [6] was inactive. Moreover, the call in test [7], in [8], in [9], in test [10], in test [11] and in test [12] was inactive. In addition, the compound was called inactive in test [13], in test [14] and in [15].

Turning to `O=C1c2ccccc2C(=O)c2cc(S(=O)(=O)O)ccc21`, the result in [1], in test [2], in test [16], in test [4], in test [5] and in [6] was inactive. Also, the outcome in test [7], in [17], in test [8], in [9], in [10] and in test [11] was inactive. The compound was called inactive in [15].

As for `Fc1ccc(Br)cc1`, the outcome in [1], in test [2], in test [3], in test [4], in [5] and in test [6] was inactive. The compound was classed as inactive in test [7], in test [17], in test [8], in test [9], in test [10] and in test [11]. For the same compound, the compound was called inactive in test [12], in test [14], in [15] and in test [18]. Besides, in test [13], the AC50 was 79.7 µM (active).

For the compound `CC1CCC(C(C)(C)S)C(=O)C1` (stereo unspecified), the call in test [2], in test [16], in test [3], in [4], in test [5] and in test [6] was inactive. Besides, the compound was classed as inactive in test [7], in test [17], in [8], in [9], in [10] and in test [11]. Further, the result in [13], in test [15] and in test [20] was inactive. Besides, the AC50 in test [19] is 2.13 µM (active).

For the origin of these results see PubChem BioAssay (EPA / NIEHS).
